The full data set covers some 7,900 targets. This sample favours those with a hit. About 0.6% of all pairs of compound and target were hits.
Legend:
Test in all cases: log2 fold change, soluble protein after heating vs DMSO (PISA); higher = thermal stabilisation; K562 cells, 10 uM, 30 min; active = over 0.2 and 3.5 SD of the protein, either way, in both replicates (recomputed)
[1] = compound: COC1=CC=C(C=C1)CN2C=CC3=C2C=C(C=C3)C(=O)NO
Summary of the method: (§1)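 K562 cells (2×10^6 cells/mL) were treated with 10 μM compound for 30 min, and aliquots were heated for 3 min over 48°C-58°C. Pooled aliquots were extracted in PBS with 0.5% NP-40 at 4°C, and the supernatant after 21,000xg for 90 min was measured by TMTpro 16plex LC-MS/MS with channel sums equalised. Reported thermal stability, relative to control samples and from duplicates, is a log2 fold change.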

filanesib = compound: CON(C)C(=O)N1N=C(c2cc(F)ccc2F)S[C@@]1(CCCN)c1ccccc1 [filanesib]
Summary of the method: as §1

zotarolimus = compound: CO[C@H]1C[C@@H]2CC[C@@H](C)[C@@](O)(O2)C(=O)C(=O)N2CCCC[C@H]2C(=O)O[C@H]([C@H](C)C[C@@H]2CC[C@H](n3cnnn3)[C@H](OC)C2)CC(=O)[C@H](C)/C=C(\C)[C@@H](O)[C@@H](OC)C(=O)[C@H](C)C[C@H](C)/C=C/C=C/C=C/1C [zotarolimus]
Summary of the method: as §1

idasanutlin = compound: COc1cc(C(=O)O)ccc1NC(=O)[C@@H]1N[C@@H](CC(C)(C)C)[C@](C#N)(c2ccc(Cl)cc2F)[C@H]1c1cccc(Cl)c1F [idasanutlin]
Summary of the method: as §1

alisertib = compound: COc1cc(Nc2ncc3c(n2)-c2ccc(Cl)cc2C(c2c(F)cccc2OC)=NC3)ccc1C(=O)O [alisertib]
Summary of the method: as §1

[2] = compound: COc1cc2nc(-c3cc(F)ccc3O)nc(N[C@@H]3CNC[C@H]3C(C)(C)O)c2cc1OC
Summary of the method: as §1

gefitinib = compound: COc1cc2ncnc(Nc3ccc(F)c(Cl)c3)c2cc1OCCCN1CCOCC1 [gefitinib]
Summary of the method: as §1

[3] = compound: COc1cccc2cc(-c3nc([C@H]4CC[C@H](C(=O)O)CC4)n4ncnc(N)c34)[nH]c12
Summary of the method: as §1

lapatinib = compound: CS(=O)(=O)CCNCc1ccc(-c2ccc3ncnc(Nc4ccc(OCc5cccc(F)c5)c(Cl)c4)c3c2)o1 [lapatinib]
Summary of the method: as §1

pictilisib = compound: CS(=O)(=O)N1CCN(Cc2cc3nc(-c4cccc5[nH]ncc45)nc(N4CCOCC4)c3s2)CC1 [pictilisib]
Summary of the method: as §1

Measured: log2 fold change

FDPS (UniProt P14324)
UniProt P14324, sequence (P14324 whole entry, looked up): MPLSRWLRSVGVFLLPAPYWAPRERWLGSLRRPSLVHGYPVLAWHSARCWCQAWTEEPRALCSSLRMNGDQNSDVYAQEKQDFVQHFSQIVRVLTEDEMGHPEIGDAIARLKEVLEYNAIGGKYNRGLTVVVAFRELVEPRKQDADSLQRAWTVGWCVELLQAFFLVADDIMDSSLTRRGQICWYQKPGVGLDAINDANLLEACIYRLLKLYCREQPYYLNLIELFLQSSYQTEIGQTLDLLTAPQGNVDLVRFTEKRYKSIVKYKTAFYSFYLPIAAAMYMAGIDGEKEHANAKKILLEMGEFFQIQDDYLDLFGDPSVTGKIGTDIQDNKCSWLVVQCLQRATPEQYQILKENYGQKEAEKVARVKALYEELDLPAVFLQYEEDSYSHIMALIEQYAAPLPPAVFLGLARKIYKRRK
inactive: [1] 0.048 | filanesib -0.246 | zotarolimus 0.019 | idasanutlin -0.063 | alisertib 0.066 | [2] 0.118 | gefitinib -0.047 | [3] 0.009 | lapatinib -0.018 | pictilisib -0.076

GIGYF2 (UniProt Q6Y7W6)
inactive: [1] 0.005 | filanesib 0.008 | zotarolimus 0.016 | idasanutlin 0 | alisertib -0.023 | [2] 0.07 | gefitinib -0.043 | [3] -0.026 | lapatinib -0.016 | pictilisib -0.027

HNRNPUL2 (UniProt Q1KMD3)
inactive: [1] -0.012 | filanesib 0.156 | zotarolimus -0.015 | idasanutlin 0.083 | alisertib -0.026 | [2] 0.105 | gefitinib -0.02 | [3] 0.005 | lapatinib -0.018 | pictilisib 0.035

GSTO1 (UniProt P78417)
UniProt P78417, sequence (P78417 whole entry, looked up): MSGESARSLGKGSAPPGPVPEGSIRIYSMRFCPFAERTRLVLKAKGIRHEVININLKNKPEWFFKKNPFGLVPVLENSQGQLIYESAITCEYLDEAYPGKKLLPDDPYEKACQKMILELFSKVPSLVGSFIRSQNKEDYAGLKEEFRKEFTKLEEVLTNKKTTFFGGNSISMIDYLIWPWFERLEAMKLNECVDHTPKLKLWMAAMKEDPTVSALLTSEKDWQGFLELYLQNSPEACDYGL
inactive: [1] -0.015 | filanesib -0.031 | zotarolimus -0.017 | idasanutlin -0.037 | alisertib -0.063 | [2] -0.048 | gefitinib -0.001 | [3] 0.021 | lapatinib 0.02 | pictilisib -0.033

GNB2 (UniProt P62879)
inactive: [1] -0.051 | filanesib 0.034 | zotarolimus -0.006 | idasanutlin -0.058 | alisertib -0.068 | [2] 0.089 | gefitinib 0.085 | [3] -0.071 | lapatinib 0 | pictilisib 0.13

GUSB (UniProt P08236)
UniProt P08236, sequence (P08236 whole entry, looked up): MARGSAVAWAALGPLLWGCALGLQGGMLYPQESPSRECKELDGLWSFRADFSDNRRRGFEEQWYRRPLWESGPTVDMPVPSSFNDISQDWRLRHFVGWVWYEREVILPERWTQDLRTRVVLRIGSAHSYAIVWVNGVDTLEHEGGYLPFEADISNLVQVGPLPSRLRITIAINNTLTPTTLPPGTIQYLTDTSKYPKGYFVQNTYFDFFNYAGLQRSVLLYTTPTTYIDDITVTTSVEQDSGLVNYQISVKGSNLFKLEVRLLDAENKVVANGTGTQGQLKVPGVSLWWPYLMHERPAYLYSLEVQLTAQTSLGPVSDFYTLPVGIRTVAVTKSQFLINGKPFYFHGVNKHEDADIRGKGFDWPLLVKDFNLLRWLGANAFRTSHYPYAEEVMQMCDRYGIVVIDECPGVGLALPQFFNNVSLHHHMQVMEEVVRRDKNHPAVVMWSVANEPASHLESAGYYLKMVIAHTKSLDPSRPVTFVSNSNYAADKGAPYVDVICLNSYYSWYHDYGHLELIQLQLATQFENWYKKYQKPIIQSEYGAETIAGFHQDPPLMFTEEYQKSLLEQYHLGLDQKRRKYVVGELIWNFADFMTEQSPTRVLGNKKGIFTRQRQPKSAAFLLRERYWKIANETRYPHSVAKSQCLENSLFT
inactive: [1] -0.063 | filanesib -0.016 | zotarolimus 0.014 | idasanutlin 0.034 | alisertib 0.022 | [2] -0.084 | gefitinib -0.013 | [3] -0.027 | lapatinib 0.016 | pictilisib 0.098

FMC1 (UniProt Q96HJ9)
UniProt Q96HJ9, sequence (Q96HJ9 whole entry, looked up): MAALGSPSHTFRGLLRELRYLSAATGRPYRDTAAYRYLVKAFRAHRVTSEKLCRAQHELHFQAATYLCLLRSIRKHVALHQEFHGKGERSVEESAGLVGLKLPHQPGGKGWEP
inactive: [1] 0.068 | filanesib -0.037 | zotarolimus -0.101 | idasanutlin -0.091 | alisertib -0.042 | [2] -0.008 | gefitinib 0.06 | [3] 0.023 | lapatinib -0.018 | pictilisib 0.024

IFT80 isoform 3 (UniProt Q9P2H3)
UniProt Q9P2H3, sequence (Q9P2H3 whole entry, looked up): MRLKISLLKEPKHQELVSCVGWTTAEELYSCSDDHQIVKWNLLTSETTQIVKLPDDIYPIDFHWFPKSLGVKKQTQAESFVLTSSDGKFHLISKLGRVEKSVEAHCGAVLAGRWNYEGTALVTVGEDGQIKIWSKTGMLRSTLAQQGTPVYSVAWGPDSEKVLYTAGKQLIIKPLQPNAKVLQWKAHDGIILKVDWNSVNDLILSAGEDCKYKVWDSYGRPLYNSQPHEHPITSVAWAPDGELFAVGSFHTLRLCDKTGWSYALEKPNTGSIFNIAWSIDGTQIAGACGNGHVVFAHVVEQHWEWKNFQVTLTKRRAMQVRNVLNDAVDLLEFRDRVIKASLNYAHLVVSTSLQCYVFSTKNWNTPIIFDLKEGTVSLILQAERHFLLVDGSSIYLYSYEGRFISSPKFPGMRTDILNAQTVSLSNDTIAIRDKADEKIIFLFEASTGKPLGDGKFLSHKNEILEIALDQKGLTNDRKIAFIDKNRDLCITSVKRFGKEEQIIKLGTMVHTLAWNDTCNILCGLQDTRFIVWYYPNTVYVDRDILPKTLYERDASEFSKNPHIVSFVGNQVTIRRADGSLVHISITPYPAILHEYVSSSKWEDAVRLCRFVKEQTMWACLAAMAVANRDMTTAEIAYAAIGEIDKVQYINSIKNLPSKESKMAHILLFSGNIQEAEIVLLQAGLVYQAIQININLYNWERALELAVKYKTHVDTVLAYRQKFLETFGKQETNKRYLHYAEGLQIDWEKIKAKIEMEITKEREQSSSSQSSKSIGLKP
inactive: [1] -0.128 | filanesib -0.043 | zotarolimus 0.003 | idasanutlin -0.066 | alisertib -0.039 | [2] 0.01 | gefitinib -0.07 | [3] 0.04 | lapatinib -0.038 | pictilisib 0.034

HNRNPC isoform 2 (UniProt P07910)
inactive: [1] 0.009 | filanesib 0.39 | zotarolimus -0.024 | idasanutlin 0.796 | alisertib -0.052 | [2] -0.041 | gefitinib 0.002 | [3] -0.065 | lapatinib -0.026 | pictilisib 0.065

HIST2H3A (UniProt Q71DI3)
inactive: [1] 0.037 | filanesib 0.268 | zotarolimus -0.167 | idasanutlin 0.508 | alisertib 0.001 | [2] -0.106 | gefitinib 0.061 | [3] -0.367 | lapatinib 0.065 | pictilisib -0.021

FBXO3 (UniProt Q9UK99)
inactive: [1] 0.011 | filanesib -0.053 | zotarolimus -0.022 | idasanutlin 0.032 | alisertib -0.071 | [2] -0.013 | gefitinib 0.011 | [3] 0.025 | lapatinib 0.028 | pictilisib -0.023

HRC (UniProt P23327)
UniProt P23327, sequence (P23327 whole entry, looked up): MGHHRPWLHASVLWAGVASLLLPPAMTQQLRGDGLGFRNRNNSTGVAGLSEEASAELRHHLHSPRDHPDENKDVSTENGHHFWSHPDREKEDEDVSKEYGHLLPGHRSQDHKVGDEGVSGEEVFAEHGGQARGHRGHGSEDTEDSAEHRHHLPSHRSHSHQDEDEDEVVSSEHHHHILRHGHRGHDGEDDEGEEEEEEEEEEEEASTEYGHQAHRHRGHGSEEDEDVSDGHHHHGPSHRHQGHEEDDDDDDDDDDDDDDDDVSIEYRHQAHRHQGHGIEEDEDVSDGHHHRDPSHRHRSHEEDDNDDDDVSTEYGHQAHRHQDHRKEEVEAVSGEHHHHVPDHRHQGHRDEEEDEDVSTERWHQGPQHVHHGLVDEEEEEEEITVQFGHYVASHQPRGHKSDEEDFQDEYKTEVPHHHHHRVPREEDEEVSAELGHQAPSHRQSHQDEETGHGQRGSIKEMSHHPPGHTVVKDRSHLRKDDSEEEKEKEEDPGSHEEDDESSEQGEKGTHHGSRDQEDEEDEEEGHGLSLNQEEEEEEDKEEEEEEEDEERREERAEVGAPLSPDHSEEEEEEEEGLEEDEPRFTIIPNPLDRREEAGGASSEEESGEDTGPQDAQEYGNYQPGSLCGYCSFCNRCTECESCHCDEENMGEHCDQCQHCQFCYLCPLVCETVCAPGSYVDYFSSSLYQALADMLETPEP
inactive: [1] -0.089 | filanesib 0.019 | zotarolimus -0.032 | idasanutlin 0.035 | alisertib -0.059 | [2] -0.008 | gefitinib 0.035 | [3] -0.007 | lapatinib -0.039 | pictilisib 0.017

GDI1 (UniProt P31150)
UniProt P31150, sequence (P31150 whole entry, looked up): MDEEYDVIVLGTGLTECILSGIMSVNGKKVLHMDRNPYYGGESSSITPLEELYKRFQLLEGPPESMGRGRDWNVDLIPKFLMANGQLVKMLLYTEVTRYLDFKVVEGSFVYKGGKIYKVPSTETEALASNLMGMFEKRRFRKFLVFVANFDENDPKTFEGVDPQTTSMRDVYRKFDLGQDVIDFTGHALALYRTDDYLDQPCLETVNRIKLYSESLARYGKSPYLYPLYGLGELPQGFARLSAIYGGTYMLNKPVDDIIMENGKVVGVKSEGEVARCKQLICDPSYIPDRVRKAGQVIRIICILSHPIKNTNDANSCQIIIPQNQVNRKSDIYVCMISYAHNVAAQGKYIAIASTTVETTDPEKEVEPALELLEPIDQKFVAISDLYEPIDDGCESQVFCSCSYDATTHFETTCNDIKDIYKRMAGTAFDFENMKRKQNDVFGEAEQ
inactive: [1] -0.073 | filanesib -0.043 | zotarolimus 0.01 | idasanutlin -0.056 | alisertib -0.067 | [2] 0.045 | gefitinib -0.011 | [3] 0.037 | lapatinib -0.032 | pictilisib -0.006

GNS (UniProt P15586)
inactive: [1] -0.014 | filanesib -0.041 | zotarolimus -0.05 | idasanutlin -0.002 | alisertib -0.034 | [2] -0.011 | gefitinib 0.017 | [3] 0.039 | lapatinib -0.024 | pictilisib 0.014

GLRX3 (UniProt O76003)
UniProt O76003, sequence (O76003 whole entry, looked up): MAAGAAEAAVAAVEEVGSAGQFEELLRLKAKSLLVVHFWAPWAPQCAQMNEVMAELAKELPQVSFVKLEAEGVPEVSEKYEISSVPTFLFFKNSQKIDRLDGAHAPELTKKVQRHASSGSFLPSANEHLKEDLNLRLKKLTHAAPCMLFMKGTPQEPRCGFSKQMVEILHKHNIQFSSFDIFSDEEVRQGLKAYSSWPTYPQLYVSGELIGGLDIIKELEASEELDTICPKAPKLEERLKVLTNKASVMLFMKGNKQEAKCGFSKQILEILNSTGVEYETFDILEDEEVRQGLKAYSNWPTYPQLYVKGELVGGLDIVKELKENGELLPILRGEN
inactive: [1] 0.005 | filanesib -0.056 | zotarolimus 0.056 | idasanutlin -0.001 | alisertib -0.063 | [2] 0.012 | gefitinib -0.009 | [3] -0.018 | lapatinib 0.062 | pictilisib -0.003

HDDC2 (UniProt Q7Z4H3)
UniProt Q7Z4H3, sequence (Q7Z4H3 whole entry, looked up): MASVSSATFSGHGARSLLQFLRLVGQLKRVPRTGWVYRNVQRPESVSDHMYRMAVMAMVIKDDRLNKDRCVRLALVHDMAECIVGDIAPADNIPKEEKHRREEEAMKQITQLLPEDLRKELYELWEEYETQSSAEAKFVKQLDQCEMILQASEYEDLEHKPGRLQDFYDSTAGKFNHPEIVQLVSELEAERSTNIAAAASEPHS
inactive: [1] -0.098 | filanesib -0.037 | zotarolimus 0.049 | idasanutlin -0.068 | alisertib 0.04 | [2] -0.05 | gefitinib -0.022 | [3] 0.068 | lapatinib 0.037 | pictilisib 0.064

HSD17B12 (UniProt Q53GQ0)
UniProt Q53GQ0, sequence (Q53GQ0 whole entry, looked up): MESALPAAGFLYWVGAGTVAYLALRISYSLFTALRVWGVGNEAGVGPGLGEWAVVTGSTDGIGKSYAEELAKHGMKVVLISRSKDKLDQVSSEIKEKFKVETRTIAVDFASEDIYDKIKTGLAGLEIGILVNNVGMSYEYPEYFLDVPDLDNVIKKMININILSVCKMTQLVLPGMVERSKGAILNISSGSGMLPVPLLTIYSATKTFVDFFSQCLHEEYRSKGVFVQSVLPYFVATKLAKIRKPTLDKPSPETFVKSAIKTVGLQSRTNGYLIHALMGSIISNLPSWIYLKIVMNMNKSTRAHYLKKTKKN
inactive: [1] 0.069 | filanesib -0.013 | zotarolimus 0.03 | idasanutlin -0.169 | alisertib 0.003 | [2] 0.135 | gefitinib 0.103 | [3] 0.045 | pictilisib 0.102
active: lapatinib 0.369

GLUL (UniProt P15104)
inactive: [1] 0.11 | filanesib 0.002 | zotarolimus -0.154 | idasanutlin 0.032 | alisertib -0.013 | [2] -0.061 | gefitinib 0.01 | lapatinib -0.032 | pictilisib -0.001
active: [3] -0.225

FBXO7 (UniProt Q9Y3I1)
inactive: [1] 0.037 | filanesib -0.069 | zotarolimus -0.026 | idasanutlin -0.04 | alisertib -0.082 | [2] 0.082 | gefitinib -0.023 | [3] 0.011 | lapatinib -0.082 | pictilisib 0.036

GLS isoform 3 (UniProt O94925)
UniProt O94925, sequence (O94925 whole entry, looked up): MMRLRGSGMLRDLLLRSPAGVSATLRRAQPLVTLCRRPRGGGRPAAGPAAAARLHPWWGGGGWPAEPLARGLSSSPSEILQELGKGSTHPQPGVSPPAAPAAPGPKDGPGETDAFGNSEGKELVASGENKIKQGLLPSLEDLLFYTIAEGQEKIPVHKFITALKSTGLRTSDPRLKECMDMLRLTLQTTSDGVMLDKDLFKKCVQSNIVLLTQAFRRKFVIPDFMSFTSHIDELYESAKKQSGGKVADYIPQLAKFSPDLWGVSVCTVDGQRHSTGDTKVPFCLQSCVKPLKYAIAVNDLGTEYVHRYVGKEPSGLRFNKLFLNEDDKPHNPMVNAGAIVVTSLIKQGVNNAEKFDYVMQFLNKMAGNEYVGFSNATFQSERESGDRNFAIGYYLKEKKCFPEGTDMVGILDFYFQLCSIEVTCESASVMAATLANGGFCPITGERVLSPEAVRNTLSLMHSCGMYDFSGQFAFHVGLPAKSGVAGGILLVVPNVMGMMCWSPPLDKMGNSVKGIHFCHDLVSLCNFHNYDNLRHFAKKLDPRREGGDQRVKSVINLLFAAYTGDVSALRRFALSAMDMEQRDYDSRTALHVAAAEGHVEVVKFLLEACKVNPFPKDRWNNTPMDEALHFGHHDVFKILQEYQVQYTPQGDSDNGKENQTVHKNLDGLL
inactive: [1] -0.021 | filanesib -0.029 | zotarolimus 0.008 | idasanutlin -0.26 | alisertib -0.003 | [2] 0.216 | gefitinib 0.041 | [3] 0.031 | lapatinib 0 | pictilisib 0.078

FUCA1 (UniProt P04066)
inactive: [1] -0.014 | filanesib -0.057 | zotarolimus -0.025 | idasanutlin -0.044 | alisertib -0.004 | [2] -0.113 | gefitinib 0.003 | [3] 0.1 | lapatinib 0.047 | pictilisib 0

GTF3A (UniProt Q92664)
inactive: [1] 0.092 | filanesib -0.138 | zotarolimus 0.067 | idasanutlin -0.018 | alisertib 0.014 | [2] -0.225 | gefitinib -0.139 | [3] -0.006 | lapatinib 0.099 | pictilisib -0.042

GOLPH3 (UniProt Q9H4A6)
inactive: [1] 0.011 | filanesib -0.03 | zotarolimus 0.048 | idasanutlin -0.057 | alisertib -0.024 | [2] 0.131 | gefitinib 0.023 | [3] 0.012 | lapatinib -0.055 | pictilisib -0.051

FEN1 (UniProt P39748)
inactive: [1] 0.06 | filanesib -0.215 | zotarolimus 0.027 | idasanutlin -0.099 | alisertib 0.019 | [2] 0.039 | gefitinib -0.029 | [3] 0.096 | lapatinib -0.098 | pictilisib -0.005

FUCA2 (UniProt Q9BTY2)
inactive: [1] -0.094 | filanesib 0.002 | zotarolimus -0.019 | idasanutlin 0.177 | alisertib -0.044 | [2] 0.011 | gefitinib -0.013 | [3] 0.045 | lapatinib 0.025 | pictilisib 0.011

GPAT4 (UniProt Q86UL3)
inactive: [1] -0.034 | filanesib -0.024 | zotarolimus 0.055 | idasanutlin -0.093 | alisertib 0.01 | [2] 0.188 | gefitinib 0.006 | [3] -0.046 | lapatinib -0.031 | pictilisib 0.036

H2AFX (UniProt P16104)
inactive: [1] -0.06 | filanesib 0.393 | zotarolimus -0.3 | idasanutlin 0.484 | alisertib -0.007 | [2] -0.136 | gefitinib 0.049 | [3] -0.361 | lapatinib 0.054 | pictilisib -0.215

HBZ (UniProt P02008)
inactive: [1] 0.012 | filanesib -0.003 | zotarolimus 0.035 | idasanutlin 0.045 | alisertib -0.077 | [2] -0.055 | gefitinib 0.003 | [3] 0.093 | lapatinib 0.007 | pictilisib -0.006

FNTA (UniProt P49354)
inactive: [1] 0.162 | filanesib 0.069 | zotarolimus 0.019 | idasanutlin -0.062 | alisertib -0.074 | [2] -0.01 | gefitinib 0.056 | [3] 0.044 | lapatinib 0.04 | pictilisib -0.005

GEMIN2 (UniProt O14893)
inactive: [1] -0.099 | filanesib 0.132 | zotarolimus -0.093 | idasanutlin 0.034 | alisertib -0.017 | [2] -0.045 | gefitinib 0.032 | [3] -0.029 | lapatinib 0.034 | pictilisib 0.016
